# Screen size: about 190,000 compounds; about 810 (0.43%) were called active. For the sample, actives were picked, then their nearest neighbours and some compounds at random. A number with no mark means an inactive call. Cut-off read from the data, not from the text of the source: active = inhibition above about 50%; inactive = the rest.
# Target: Mannose-6-phosphate isomerase (Homo sapiens) (UniProt P34949)
# Experiment: inhibitors of human PMI, primary screen, biochemical, fluorescence intensity, coupled assay (AID 1209);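 note: plate controls were DMSO vehicle for no effect and wells lacking substrate for full effect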
# Conditions: purified PMI enzyme, at 20 µM, active compounds read high
# Sequence of Mannose-6-phosphate isomerase (Homo sapiens) (P34949 whole entry, looked up): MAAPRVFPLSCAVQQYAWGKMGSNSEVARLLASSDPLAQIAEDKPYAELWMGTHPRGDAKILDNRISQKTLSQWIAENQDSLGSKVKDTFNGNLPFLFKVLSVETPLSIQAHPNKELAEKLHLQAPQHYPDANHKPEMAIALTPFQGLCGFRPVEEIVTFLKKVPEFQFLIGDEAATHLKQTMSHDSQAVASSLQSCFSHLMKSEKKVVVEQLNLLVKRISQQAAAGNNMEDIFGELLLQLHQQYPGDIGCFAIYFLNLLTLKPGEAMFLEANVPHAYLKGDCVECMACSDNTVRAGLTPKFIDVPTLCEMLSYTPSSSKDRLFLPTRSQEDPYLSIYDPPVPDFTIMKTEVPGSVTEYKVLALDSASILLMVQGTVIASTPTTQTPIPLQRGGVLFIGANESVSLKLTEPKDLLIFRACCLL
row,Structure (SMILES),inhibition
1,CN(Cc1ccccc1)C(=S)Nc1cccnc1,0.8%
2,O=C(NCc1cccnc1)c1ccc(COc2ccc3c(c2)CCC3)o1,11%
3,C=CCN1C(=O)S/C(=C/c2ccc(Sc3nc4ccccc4[nH]3)o2)C1=O,44.5%
4,CCN(CC)c1ccc(NC(=O)COc2ccccc2C#N)cc1S(=O)(=O)Nc1ccccc1OC,-5.1%
5,CCN(CC)S(=O)(=O)c1ccc(NC2c3ccccc3C(=O)N2CCN2CCOCC2)cc1 (stereo not given),18.5%
6,CCc1ccccc1NC(=O)c1cc(C2CC2)on1,-4.9%
7,CCN(CC)C(=S)SC1=CCS(=O)(=O)C1,102% (active)
8,O=c1[nH]c2ccc(Cl)cc2c(-c2ccccc2)c1SC(=S)N1CCCCC1,0.2%
9,O=[N+]([O-])c1c(NCCCO)cc(N2CCN(Cc3ccc4c(c3)OCO4)CC2)c2nonc12,13%
10,O=C(NC1CCCCCCC1)c1ccc2c(c1)N(Cc1ccc(F)cc1)C(=O)CS2=O (stereo not given),0.6%
11,Nc1nnc(-c2ccncc2)s1,13.4%
12,O=C(Nc1nnc(COc2ccccc2)s1)c1ccco1,3.1%
13,CCCn1c(=O)c2ccccc2n2c(SCCOc3ccc(C)cc3)nnc12,12.7%
14,COC(=O)c1ccc(C(=O)OC)c(NC(=O)COC(=O)c2ccc(OC)c(OC)c2OC)c1,7.2%
15,COc1cc(/C=C2\NC(=S)N(C)C2=O)ccc1O,-2.1%
16,COc1ccc(NC(=O)COC(=O)C(CC(C)C)N2C(=O)C3CC=CCC3C2=O)cc1Cl (stereo not given),16.5%
17,O=C(CSc1nc2cc(S(=O)(=O)N3CCOCC3)ccc2o1)Nc1c(F)cccc1F,31.9%
18,COc1ccccc1NS(=O)(=O)c1cc(NC(C)=O)ccc1N1CCCCC1,52.7% (active)
19,CCOC(=O)c1ccc(CC(=O)c2ccc(O)c(O)c2O)o1,75% (active)
20,Cc1c(NC(=O)c2ccc(C(C)(C)C)cc2)cccc1[N+](=O)[O-],7.4%
21,Cc1nc(C)c(C(=O)NNC(=O)c2ccc(Br)cc2)s1,6.9%
22,COc1ccc(Cc2nnc(NC(=O)c3c(-c4ccccc4)noc3C)s2)cc1,12.3%
23,CCOc1cccc2cc(C(C)=O)oc12,-14.2%
24,COc1ccccc1/C=N/NC1=NCCCCC1,2.7%

row,Structure (SMILES),inhibition
1,COc1ccc(NC(=S)NN2CCN(C)CC2)cc1OC,22.9%
2,COc1ccc(NC(=S)Nc2cccc3cnccc23)cc1,64.2% (active)
3,CCOc1ccc(NC(=O)NCC2CCN(c3ccc(OC)cc3)C2)cc1 (stereo not given),23.3%
4,Cc1cc([N+](=O)[O-])nn1CCCC(=O)Nc1sc2c(c1C(N)=O)CCCC2,53% (active)
5,N=c1sccn1CC(=O)NCc1ccc(Cl)cc1Cl,-8.6%
6,Cc1nc([N+](=O)[O-])nn1C12CC3CC(CC(Cl)(C3)C1)C2,4.8%
7,Cc1ccc(-n2c(N)c(C(=O)N3CCN(C)CC3)sc2=S)cc1,2.7%
8,Oc1ccc(Br)cc1C=Nc1ccc2c3c(cccc13)CC2,38.4%
9,O=C(Nn1cnc2ccccc2c1=O)c1cccc(Cl)c1,3%
10,Oc1c(C(c2cccs2)N2CCN(c3ccccc3)CC2)sc2ncnn12 (stereo not given),-6.2%
11,CN(c1ccccc1)S(=O)(=O)c1cccc(C(=O)NCCc2ccc(O)c(O)c2)c1,54.9% (active)
12,CCCCNS(=O)(=O)c1ccc(NC(=O)C(Sc2ccccc2)c2ccccc2)cc1 (stereo not given),23.4%
13,CC1CCCCN1Cc1c(O)ccc2c(=O)c(-c3nc4ccccc4s3)c(N)oc12 (stereo not given),58% (active)
14,CCOc1cccc(CNc2ccc(O)cc2)c1OCc1ccc(Cl)cc1,53.9% (active)
15,COC(=O)c1ccc(CSc2nnc(C)s2)cc1,8.5%
16,O=C(CCc1cnccn1)NC1CCCc2c1cnn2-c1ccc(F)cc1F (stereo not given),6.3%
17,CCOC(=O)c1c(-c2ccc(C)s2)csc1NC(=O)c1cccs1,1.1%
18,Cc1ccc2cc(C=O)c(Cl)nc2c1,37.4%
19,O=C(CCc1ccccc1)Nc1cc(C(=O)O)cc(C(=O)O)c1,-2%
20,C/C(=N\NC(=O)c1nn(C)c(C)c1Br)c1ccc(NC(=O)c2ccccc2F)cc1,-0.9%
21,Cc1cccc(OCC(=O)N/N=C\c2cn(C)c3ccccc23)c1,5.4%
22,Cn1ccnc1Sc1cc(NCCCO)c([N+](=O)[O-])c2nonc12,-0.6%
23,COCCN(CC(=O)NCC1CCCO1)C(=O)CCC(=O)Nc1cc(C)ccn1 (stereo not given),-12.3%
24,O=C(CSc1ccc(-c2ccc(Br)cc2)nn1)N1CCOCC1,-1.9%

row,Structure (SMILES),inhibition
1,COc1ccc(OC)c(NC(=O)CN2C(=O)C3(OCCCO3)c3ccccc32)c1,11%
2,O=[N+]([O-])c1cccc(-c2cn(-c3ccccc3)c(=S)[nH]2)c1,-9.5%
3,COCCCNC(=O)CCC(=O)NNc1nc2ccccc2c2nc(C)nn12,-1.5%
4,O=S(=O)(/C=C/c1ccccc1)N1CCN(Cc2ccccc2)CC1,-1.6%
5,COc1ccc(NC(=S)N(Cc2cccc(Br)c2)CC2CCC(C(=O)O)CC2)cc1 (stereo not given),-6.9%
6,CCn1c(SCC(=O)NC2CCS(=O)(=O)C2)nnc1-c1ccccc1 (stereo not given),-4.5%
7,COc1ccc(OC)c(NC(=O)C2C(C(=O)O)C3(Cl)C(Cl)=C(Cl)C2(Cl)C3(Cl)Cl)c1 (stereo not given),18.2%
8,CC(C)N(C(=O)c1sc2cc([N+](=O)[O-])ccc2c1Cl)C(C)C,0.2%
9,COC(=O)c1cccc(NC(=O)CCc2cc(OC)c(OC)c(OC)c2)c1,-5.4%
10,O=S1(=O)Nc2c(ccc3cccnc23)-c2ccccc21,62% (active)
11,COc1ccc(N(CC(=O)Nc2ccc3c(c2)OCO3)S(C)(=O)=O)c(OC)c1,-4.4%
12,CCOc1ccc(-c2nnc(-c3ccccc3)o2)cc1,-0.3%
13,CC(=O)c1c(C(=O)O)[nH]c(C(=O)O)c1C,108% (active)
14,Cc1c(N2C(=O)/C(=C3/C(=O)N(C)c4ccccc43)SC2=S)c(=O)n(-c2ccccc2)n1C,11.1%
15,O=C(C1=C[C@@H](C2CCCCC2)C[C@@H](OCc2ccc(CO)cc2)O1)N1CCN(Cc2ccc3c(c2)OCO3)CC1,19.6%
16,Cc1cc(C(=O)Nc2ccc(N3CCOCC3)cc2)c2ccccc2n1,6.1%
17,C[N+]1=C(/C=C/Nc2ccccc2Cl)C(C)(C)c2ccccc21,78.4% (active)
18,O=C(Nc1cccc(-c2nnc(-c3ccccc3)o2)c1)c1ccco1,7.4%
19,COc1ccc(CNc2nc(-c3cccnc3)nn2C(=O)C(C)C)cc1,1.5%
20,COC(=O)c1c(-c2cccc(OC)c2)csc1N,30%
21,Cc1c(N=c2scc(-c3ccccc3)n2C)c(=O)n(-c2ccccc2)n1C,-16.2%
22,N#CC(c1cccc(Cl)c1)c1ncc(C(F)(F)F)cc1Cl (stereo not given),9.9%
23,COc1ccc(N2C(=S)NC(C)(C)CC2(C)c2ccc(OC(C)=O)cc2OC(C)=O)cc1 (stereo not given),-2.5%
24,Cc1ccc(C(=O)c2c[nH]cc2-c2ccccc2)cc1,-1%

row,Structure (SMILES),inhibition
1,Cc1cccc(NCCC(=O)c2ccc([N+](=O)[O-])cc2)c1C,76.2% (active)
2,CCCNC(=O)COC(=O)c1ccccc1OCC(=O)Nc1ccc(Br)cc1,-10.2%
3,Clc1ccccc1-c1nnc2sc(C3COc4ccccc4O3)nn12 (stereo not given),50% (active)
4,CCOc1ccccc1N(C(=O)c1ccco1)C(C(=O)NC1CCCC1)c1cccnc1 (stereo not given),5.1%
5,COc1cc(CNc2ccc(N3CCN(C(C)=O)CC3)cc2)ccc1OCc1ccccc1,20%
6,FC(F)(F)c1cccc(Cn2c3[n+](c4ccc(C(F)(F)F)cc42)CCCCC3)c1,1.3%
7,COCCNC(=S)Nc1ccc([N+](=O)[O-])cc1C,2%
8,COC(=O)c1[nH]c2ccccc2c1NC(=O)CCN1CCN(C2CCCCC2)CC1,3.6%
9,COc1ccc(-n2c(=S)[nH]c3c(sc(=S)n3-c3ccccc3)c2=O)c(OC)c1,62.6% (active)
10,CN(C)c1ccc(C(=O)OCc2ccccc2)cc1,16%
11,CCOc1ccc(OCCn2c(=S)[nH]c3c(N)ncnc32)cc1,11%
12,Oc1ccc2ccccc2c1C=Nc1ccc(N2CCOCC2)cc1,35.2%
13,COc1ccc2nc(/N=C\N(C)C)sc2c1,7%
14,S=C(Nc1cccc(Cl)c1)Nc1cccc2cnccc12,57.2% (active)
15,CCC(C)(C)n1nnnc1C(c1cc2cc(C)ccc2[nH]c1=O)N1CCCc2ccccc21 (stereo not given),44.4%
16,Cc1ccccc1CN1N=C(/C=C/c2ccccc2)CCC1=O,-3.6%
17,Oc1ccc(-c2csc(-c3ccccc3)n2)cc1O,62.6% (active)
18,O=C1CCC([N+](=O)[O-])C(c2cccc3ccccc23)N1 (stereo not given),101% (active)
19,CCN(C(=O)c1cn(CC)c(=O)c2cc(OC)c(OC)cc12)c1ccccc1C,5.3%
20,CC(C)(C)N(CC#CCC(O)(c1ccccc1)C1CCCC1)CCO (stereo not given),30.4%
21,O=c1cnnc(Nc2cccc(C(F)(F)F)c2)[nH]1,-10.6%
22,COc1ccccc1N1C(=O)CC(Sc2nc(C)cc(C)n2)C1=O (stereo not given),0.4%
23,CCOCCCNC(=O)c1ccc(N2CCOCC2)c(NS(=O)(=O)c2ccc(OC)cc2)c1,-1.6%
